Measurements reported in PubChem BioAssay AID1117361 (Southern Research Institute, 2015).
Out of some 3,600 compounds screened, about 900 (25%) were called active. No rule for the calls is given here. Not all results are given here. Results with a measured potency or affinity are listed apart.

Molecular target: Protein Tat (Human immunodeficiency virus type 1 group M subtype B (isolate HXB2)) (UniProt P04608)
Test: HIV-1 Tat–TAR interaction blockers – biochemical, fluorescence polarization, FAM-labeled TAR RNA, counter-screen for Vif-APOBEC3G degradation inhibitor project, dose response (AID 1117361)
Details: Tat-TAR RNA binding; series mostly up to 100 µM

Row | SMILES | outcome
1 | COc1ccc(CNC(=O)c2c(-c3cc(Cl)c(OC)c(Cl)c3)noc2C)cc1 | inactive
2 | OCCCNc1ncnc2c1[nH]c1ccccc12 | inactive
3 | CC(=O)Nc1cccc(-c2cc(-c3c(Cl)cccc3Cl)no2)c1 | inactive
4 | O=C(CCn1nc(-c2ccccc2)ccc1=O)N1CCCC1 | inactive
5 | CN1CCN(S(=O)(=O)c2ccc(NC(=S)NC(=O)c3ccc(Cl)cc3)cc2)CC1 | inactive
6 | Cc1cccc(OCCCC(=O)NC(C)c2ccccc2)c1 (centres undefined) | inactive
7 | CCn1c(=O)cc(N2CCC3(CC2)OCCO3)[nH]c1=O | inactive
8 | Cn1cc(Cl)c(C(=O)Nc2nc3ccccc3s2)n1 | inactive
9 | CCC(C)(c1nnnn1-c1c(C)cccc1C)N(N=O)c1ccccc1Cl (centres undefined) | inactive
10 | CSCCC(NS(=O)(=O)c1ccc2c(c1)oc(=O)n2C)C(=O)NC1CCCc2ccccc21 (centres undefined) | inactive
11 | COc1ccc(S(N)(=O)=O)cc1C(=O)OCC(=O)NC(C)(C#N)C1CC1 (centres undefined) | inactive
12 | O=c1cc(O)nc(SCc2ccccc2Cl)[nH]1 | inactive
13 | CSc1nc(N)c(C#N)c(-c2ccccc2Cl)c1C#N | inactive
14 | COc1ccc(C2(O)CCN(Cc3nnnn3Cc3ccc(F)cc3)CC2)cc1 | inactive
15 | CC(C)(C)NCCCCOc1ccc(F)cc1 | inactive
16 | CCOc1ccc(NC(=O)c2ccccc2NS(C)(=O)=O)cc1 | inactive
17 | Cc1c(O)nc(SCC(=O)Nc2ccc3c4c(cccc24)CC3)n(-c2ccc(F)cc2)c1=O | inactive
18 | CCOc1ccc(NC(=O)Cn2cncc2-c2ccc([N+](=O)[O-])cc2)cc1 | inactive
19 | Cc1cc(C)nc(N2N=C(C(C)(C)C)CC2=O)n1 | inactive
20 | COCCn1nnnc1C(c1cc2ccc(C)cc2[nH]c1=O)N(Cc1ccco1)Cc1cccs1 (centres undefined) | inactive
21 | COc1cc2cc(C(c3nnnn3C3CCCC3)N(C)C3CCCCC3)c(=O)[nH]c2cc1OC (centres undefined) | inactive
22 | CCCN(CC(=O)Nc1ccccc1OC)C(=O)CSc1ccc(Br)cc1C | inactive
23 | CC(=O)Nc1c(O)nc(SCC(=O)Nc2ccc(C(C)=O)cc2)[nH]c1=O | inactive

Row | SMILES | outcome
24 | CCN(CC)S(=O)(=O)c1ccc(NC(=O)CSc2nnc(-c3cccc(OC)c3)n2C)cc1 | inactive
25 | COc1ccc(NC(=O)CSc2nnc(C)n2Cc2ccccc2)cc1 | inactive
26 | COc1cccc(NC(=O)CSc2nnnn2C(C)C)c1 | inactive
27 | COc1ccc(NC(=O)CSc2nc(C)cc(C)n2)cc1 | inactive
28 | CSc1nc(C)cc(SCC(=O)Nc2ccccc2)n1 | inactive
29 | Cc1ccc[n+](CC(=O)c2cc3ccccc3oc2=O)c1 | inactive
30 | CCCc1nc(SCc2cccnc2)c2c(=O)n(C)c(=O)n(C)c2n1 | inactive
31 | O=C(NCc1ccc2c(c1)OCO2)C1CCCN1C(=O)Nc1ccccc1 (centres undefined) | inactive
32 | CCn1c(=O)oc2cc(NC(=O)CCl)ccc21 | inactive
33 | COC(=O)Cn1ncn2c(cc3oc(C)cc32)c1=O | inactive
34 | O=C(Cn1c(/C=C/c2ccccc2)nc2ccccc21)Nc1ccc(F)cc1 | inactive
35 | CCCCN(CCCC)S(=O)(=O)c1ccc(NC(=O)Cc2cccs2)cc1 | inactive
36 | Cc1ccnc(NS(=O)(=O)c2ccc(NC(=O)Cc3cccs3)cc2)n1 | inactive
37 | O=C(Nc1ccc2nc(-c3ccccc3)[nH]c2c1)c1cccs1 | inactive
38 | CC(C)OCCCNC(=O)c1cccs1 | inactive
39 | CN(Cc1cn(C)nc1-c1cccc(Cl)c1)Cc1nccn1C | inactive
40 | N#Cc1nc(Cc2ccccc2)oc1NCCCn1ccnc1 | inactive
41 | O=C(COc1ccc(F)cc1)Nc1ccc(-n2cnnn2)cc1 | inactive
42 | O=C(Nc1ccc2c(c1)OCCO2)N1CCN(c2ccccc2)CC1 | inactive
43 | CCOC(=O)C1CCN(C(=O)C2CCN(c3nc4ccc(OC)cc4s3)CC2)CC1 | inactive
44 | Cn1c(CN2CCCC2)nc2cc(NC(=O)Nc3ccccc3)ccc21 | inactive
45 | CCOC(=O)C1CCCN(CCC(=O)Nc2ccc3c(c2)CCC3)C1 (centres undefined) | inactive
46 | C/C(=C/C(=O)NCc1ccccc1)C(=O)O | inactive

Row | SMILES | outcome
47 | CN(C)c1ccc(N/C=C/C(=O)c2ccco2)cc1 | inactive
48 | O=C(Nc1ccccc1C(F)(F)F)c1cc(-c2ccc(O)cc2)on1 | inactive
49 | O=C(CN(C(=O)CCNC(=O)c1ccco1)c1ccccc1)NC1CCCC1 | inactive
50 | COc1ccc(/C=C/C2=NC(=C\N(C)C)/C(=O)O2)cc1 | inactive
51 | Nc1nnc(CC2=CCCCC2)s1 | inactive
52 | CCOc1ccc(/C=C2\NC(=S)NC2=O)cc1 | inactive
53 | O=C(Cn1[nH]c(=O)c2ccccc2c1=O)OCC(=O)N(Cc1ccccc1)Cc1ccccc1 | inactive
54 | CC(C)Cc1ccc(C(C)C(=N)N)cc1 (centres undefined) | inactive
55 | CC(C)N(C(=O)CO/N=C/c1cccc([N+](=O)[O-])c1)C(C)C | inactive
56 | C=CCOc1ccc2c(c1)C(=NO)c1cc(OCC=C)ccc1-2 | inactive
57 | O=C(Nc1c2c(nn1-c1ccc(F)cc1)CS(=O)C2)C12CC3CC(CC(C3)C1)C2 (centres undefined) | inactive
58 | CC(C)NC(=O)C1CCCN(S(=O)(=O)c2cccs2)C1 (centres undefined) | inactive
59 | Cc1ccc2oc(=O)c3cnn(CC(=O)NC4CCCCC4C)c3c2c1 (centres undefined) | inactive
60 | O=C(c1cnn2cccnc12)N1CCN(Cc2ccc3c(c2)OCO3)CC1 | inactive
61 | CC(=O)Nc1ccc(S(=O)(=O)N2CCN(CCCOc3ccccc3Cl)CC2)cc1 | inactive
62 | O=C(COc1ccccc1Cl)NCCc1ccc2c(c1)OCCO2 | inactive
63 | CCCCn1c(C(C)NC(=O)CC)nc2ccccc21 (centres undefined) | inactive
64 | COc1ccc(CNS(=O)(=O)c2cc(Br)cc3c2N(C(C)=O)C(C)C3)cc1 (centres undefined) | inactive
65 | COCC(C)NC(=O)C1CC(c2cccc(Br)c2)=NO1 (centres undefined) | inactive
66 | COc1ccc(C2C(C#N)=C(SCC(=O)Nc3ccc(C)cc3)NC3=C2C(=O)CC(C)(C)C3)cc1 (centres undefined) | inactive
67 | COC(=O)CSC1=C(C#N)C(c2ccccc2)CC(=O)N1 (centres undefined) | inactive
68 | CCCNC(=S)NC1CCCC1 | inactive
69 | Cc1ccc(C(=O)CSc2ccccn2)cc1 | inactive

Row | SMILES | outcome
70 | Cc1nnc(SCc2cnc(-c3ccccc3)o2)[nH]c1=O | inactive
71 | CCOc1cc(C2NC(=O)NC(O)(C(F)(F)F)C2C(=O)c2ccccc2)ccc1OC (centres undefined) | inactive
72 | CSc1nc(N2CCOCC2)c2c3c(sc2n1)CCC3 | inactive
73 | CN(C)CCNc1ncnc2c1sc1nc(-c3ccccc3)c3c(c12)CCCC3 | inactive
74 | Clc1ccccc1Nc1c2c(nc3ncnn13)CCC2 | inactive
75 | CC(=O)NCc1c(Cl)cccc1-n1cccc1 | inactive
76 | CCCS(=O)(=O)NCc1cn2c(C)csc2n1 | inactive
77 | CN(C(=O)COc1ncnc2sccc12)c1ccccc1 | inactive
78 | COc1ccccc1NS(=O)(=O)c1cccs1 | inactive
79 | CCCCNc1nc2ccccc2nc1NS(=O)(=O)c1cccs1 | inactive
80 | Cc1cc(/C=C2\SC(=S)NC2=O)c(C)n1-c1ccc(O)cc1 | inactive
81 | Cc1cc(/C=C2\SC(=S)NC2=O)c(C)n1-c1ccccc1 | inactive
82 | CCc1ccc(-n2c(SCc3c(C)noc3C)nnc2-c2ccncc2)cc1 | inactive
83 | CCn1c(C(=O)N2CCc3ccccc3C2)cc2sccc21 | inactive
84 | Cc1noc(C)c1C(=O)N1CCc2ccccc2C1 | inactive
85 | CCC(C)(C)C1CCc2c(sc(NC(=O)c3ccoc3C)c2C(N)=O)C1 (centres undefined) | inactive
86 | COc1cc(NC(=O)c2nnn(Cc3ccc(SC)cc3)c2N)cc(OC)c1 | inactive
87 | Cc1ccc(SCC(=O)c2sc(-c3ccccc3)nc2C)cc1 | inactive [at 50 µM]
88 | CS(=O)(=O)N(CC(=O)Nc1ccc2c(c1)OCO2)Cc1ccccc1 | inactive
89 | COC(=O)c1ccc(Cl)c(NC(=O)CN(c2ccc3c(c2)OCO3)S(C)(=O)=O)c1 | inactive
90 | O=C(NCc1ccc(F)cc1)c1c(O)c2cccc3c2n(c1=O)CCC3 | inactive
91 | Cc1ccc(C(=O)Nc2nc3ccccc3n2CCN2CCCC2)cc1 | inactive
92 | CCN1C(=O)c2c(C)nc3ccccc3c2C1=O | inactive

Row | SMILES | outcome
93 | COCCCN1C(=O)N(c2ccc(F)cc2)C(=O)C1CC(=O)Nc1ccc(OC)cc1 (centres undefined) | inactive
94 | Cc1cc(C)c([N+](=O)[O-])cc1-c1ccc(/C=N/NC(=O)c2nonc2N)o1 | inactive
95 | NC(=S)N/N=C/c1ccc(-c2cccc([N+](=O)[O-])c2)o1 | inactive
96 | O=C(NNC(=O)c1ccccc1O)c1ccc(-c2ccc([N+](=O)[O-])cc2)o1 | inactive
97 | N=C(c1cccc([N+](=O)[O-])c1)N1CCCCCC1 | inactive
98 | Cc1ccc(C(=O)OCc2cn3ccccc3n2)cc1 | inactive
99 | COc1cccc(NC(=O)N2CCN(c3nnnn3-c3ccccc3)CC2)c1 | inactive
100 | Cc1ccc(-n2nc(C)c3c(C)c(CCC(=O)O)c(C)nc32)cc1 | inactive
101 | Cc1cc(=O)nc2c3ccccc3n(C(C)C(=O)NCCC(C)C)n12 (centres undefined) | inactive
102 | O=C(COc1ccc(S(=O)(=O)N2CCCC2)cc1)NCCC1=CCCCC1 | inactive
103 | CCN(CC)CCCNC(=O)c1cn(CCOC)c(=O)c2c1c1ccccc1n2C | inactive
104 | Cc1cc(C)cc(-n2nnc(C(=O)NCc3ccco3)c2N)c1 | inactive
105 | COc1ccc(-n2nc(C(=O)NCc3ccco3)c3ccccc3c2=O)cc1 | inactive
106 | CC1(C)CC2(CC(c3ccccc3F)c3ccc(O)c(O)c3O2)NC(=S)N1 (centres undefined) | inactive
107 | CCN1CCN(Cc2cc(=O)oc3ccc(C)cc23)CC1 | inactive
108 | CCc1cc2c(CN3CCN(CC)CC3)cc(=O)oc2cc1O | inactive
109 | CCc1ccc2c(CN3CCC(C(=O)OC)CC3)cc(=O)oc2c1 | inactive
110 | C=C(Cl)COc1ccc2c(CCC)cc(=O)oc2c1 | inactive
111 | COc1ccc(S(=O)(=O)N2CCOC2CNC(=O)C(=O)NCc2ccccn2)cc1 (centres undefined) | inactive
112 | CC(C)C(C(=O)OCC(=O)c1ccc2c(c1)NC(=O)CO2)N1C(=O)c2ccccc2C1=O (centres undefined) | inactive
113 | COCCNC(C)C(=O)C12CC3CC(CC(C3)C1)C2 (centres undefined) | inactive
114 | Oc1ccc(/C=N/N2CCCCC2)c(O)c1O | inactive
